High-throughput results from PubChem BioAssay.
aDG glyco act: alpha-DG glycosylation activation | Pro5-aDG cells, alpha-DG glycosylation AlphaScreen (IIH6); 0% Pro5, 100% B10-LARGE cell signal | activation, % at 10 µM | hit rate 0.22% among 360,000 | AID 624168;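 active = activation of at least 8% versus controls, or a plate z-score of at least 8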;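 note: Pro5 are CHO cells carrying HIG-tagged alpha-DG that lacks glycosylation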
APOBEC3G inh: inhibitors of human APOBEC3G DNA deaminase; Q9HC16; recombinant A3G, ssDNA deamination FAM/TAMRA fluorescence; inhibition, % at 20 µM; hit rate 0.28% among 330,000; AID 493012;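 active = inhibition of at least 40% at 20 µM, with no more than 30% in the related APOBEC3A deaminase screen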;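 note: plate controls were DMSO wells with A3G for no effect and wells lacking A3G enzyme for full effect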
APOBEC3A inh: inhibitors of human APOBEC3A DNA deaminase | hit rate 0.41% among 330,000 | recombinant A3A, FAM/TAMRA ssDNA deamination fluorescence | AID 493011 | P31941 | inhibition, % at 20 µM;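 active = at least 40% inhibition at 20 µM here, with at most 30% in a related deaminase screen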;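 note: plate controls were A3A with DMSO for no effect and wells lacking A3A enzyme for full effect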
PHOSPHO1 block: blocks human PHOSPHO1 phosphatase activity | inhibition, % at 13.3 µM | recombinant PHOSPHO1, absorbance phosphatase assay | hit rate 1.1% among 290,000; in the data active = inhibition above about 60%
Target sequence (Q8TCT1 whole entry, looked up): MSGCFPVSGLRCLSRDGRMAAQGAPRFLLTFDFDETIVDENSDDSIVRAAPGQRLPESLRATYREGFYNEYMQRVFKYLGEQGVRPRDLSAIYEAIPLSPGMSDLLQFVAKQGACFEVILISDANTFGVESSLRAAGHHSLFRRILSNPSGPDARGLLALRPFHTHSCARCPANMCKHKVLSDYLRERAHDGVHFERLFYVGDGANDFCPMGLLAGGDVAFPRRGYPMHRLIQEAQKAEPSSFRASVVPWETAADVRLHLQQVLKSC
ALR inh: blocks human ALR sulfhydryl oxidase activity; P55789; purified ALR, DTT oxidation, H2O2 HRP-luminol luminescence; inhibition, % (test concentration not listed); hit rate 3.8% among 290,000; AID 485317;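 active = mean replicate inhibition above about 79%, with every replicate also reaching it, limit read from the data; inconclusive = only one of the two criteria met; inactive = mean below limit and not every replicate reaching it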
Target sequence (P55789 whole entry, looked up): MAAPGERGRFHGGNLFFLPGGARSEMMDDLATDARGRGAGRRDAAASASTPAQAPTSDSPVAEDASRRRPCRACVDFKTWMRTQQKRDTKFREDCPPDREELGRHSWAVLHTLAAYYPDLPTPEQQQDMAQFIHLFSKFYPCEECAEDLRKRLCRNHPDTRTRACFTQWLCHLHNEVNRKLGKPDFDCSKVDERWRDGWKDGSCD
rCAG binder: r(CAG) repeat RNA binding; TO-PRO-1 dye displacement fluorescence; inhibition, % at 3 µM; hit rate 1.3% among 370,000;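 active = inhibition above the plate cutoff, the mean of all test compounds on that plate plus 3 SD, cut at about 35% in these data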;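 note: 0% = DMSO alone and 100% = 100 µM mitoxantrone as full dye displacement; higher means more dye released from RNA so lower well fluorescence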
An asterisk follows results filed as active. Rows were chosen to be rich in hits. Some 5.4% of all compounds tested hit in one or more screens of this group.

`CCC12CCC3c4ccc(O)cc4CCC3C1CC(O)C2O` (configuration not stated) gave aDG glyco act -0.2 and rCAG binder 0.1.
N#Cc1c(NC(=O)c2ccccc2Cl)n(Cc2ccccc2)c2nc3ccccc3nc12 was read as aDG glyco act 0.9, PHOSPHO1 block 0.8, ALR inh 8.6 and rCAG binder 89.5*.
For Cc1ccc(NC(=O)CSc2nnc(C)c(=O)[nH]2)cc1C the results were aDG glyco act -0.3, APOBEC3G inh -6.0, APOBEC3A inh -1.5, PHOSPHO1 block -2.0, ALR inh 95.1* and rCAG binder 4.8.
O=c1[nH]ncc2c3ccccc3n(Cc3ccccc3)c12 was read as aDG glyco act 0.2, APOBEC3G inh -2.0, APOBEC3A inh 4.4, PHOSPHO1 block 44.0, ALR inh 1.8 and rCAG binder 11.8.
For CCOC(=O)CC1CCCCN1C(=O)CCCn1nnnc1CN1CCOCC1 (configuration not stated) the results were aDG glyco act -0.2, APOBEC3G inh -9.6, APOBEC3A inh -1.5, PHOSPHO1 block 13.7, ALR inh -0.1 and rCAG binder -3.5.
For Cc1ccc(NC(=O)c2cc(N3C(=O)CCC3=O)ccc2N2CCCCC2)cc1 the results were aDG glyco act -0.7, APOBEC3G inh -7.9, APOBEC3A inh -0.6, PHOSPHO1 block -10.2, ALR inh -1.1 and rCAG binder -2.1.
`CCCc1cc(=O)n2[nH]c(C)c(-c3ccccc3)c2n1` gave aDG glyco act -0.1, APOBEC3G inh -9.0, APOBEC3A inh -1.4, PHOSPHO1 block 13.2, ALR inh 27.9 and rCAG binder 1.4.
Screening COc1ccc(OC)c(S(=O)(=O)N2CCCCC2C(=O)N2CCN(CCO)CC2)c1 (configuration not stated) returned rCAG binder 9.2.
For COC(=O)[C@H](Cc1ccccc1)NP(=O)(OC)[C@@H](C)NC(=O)OCc1ccccc1 (some centres not stated) the results were rCAG binder 2.9.
For Nc1c(C(=O)NCc2cccnc2)sc(=S)n1-c1ccccc1 the results were aDG glyco act 0.1, APOBEC3G inh 38.0, APOBEC3A inh 0.6, PHOSPHO1 block 95.5*, ALR inh 40.8 and rCAG binder -1.2.
For Cc1nnc(NC(=O)CSc2ccc(-c3ccco3)nn2)s1 the results were aDG glyco act -0.1, APOBEC3G inh 23.4, APOBEC3A inh 30.6, PHOSPHO1 block -11.2, ALR inh 97.2* and rCAG binder 4.7.
For CCN(c1ccc(NC(=O)CSCc2c(C)noc2C)cc1)C(C)C the results were aDG glyco act -0.1, APOBEC3G inh 4.7, APOBEC3A inh 0.2, ALR inh 99.2* and rCAG binder 1.8.
`c1ccc2c(CSc3ncnc4nc[nH]c34)cccc2c1` gave aDG glyco act 1.0, APOBEC3G inh -3.1, APOBEC3A inh 0.0, PHOSPHO1 block 51.8, ALR inh 98.2* and rCAG binder 3.3.
`O=C(N/N=C/c1ccc(O)c(O)c1)NC12CC3CC(CC(C3)C1)C2` gave aDG glyco act 0.2, APOBEC3G inh -8.9, APOBEC3A inh -8.3, PHOSPHO1 block 7.1, ALR inh 99.3* and rCAG binder 7.2.
Screening O=C(CSCc1cccc(Br)c1)N=Nc1c(O)[nH]c2ccccc12 returned aDG glyco act 0.2, APOBEC3G inh -3.2, APOBEC3A inh -1.1, PHOSPHO1 block 44.8 and rCAG binder 5.7.
For Cc1noc(C)c1C(=O)Nc1ccc(N(C)C)cc1 the results were aDG glyco act -0.3, APOBEC3G inh -4.4, APOBEC3A inh -5.1, PHOSPHO1 block 9.6, ALR inh 99.1* and rCAG binder 2.4.
For Cc1cc(N2CCN(CC(C)(C)O)C[C@@H]2C)ccc1N1CCN(CC(C)(C)O)[C@H](C)C1 the results were rCAG binder -0.1.
For CCOC(=O)c1ccc(NC(=O)CC2OCCN(CC)C2=O)cc1 (configuration not stated) the results were aDG glyco act 0.4, APOBEC3G inh -4.5, APOBEC3A inh -1.8, PHOSPHO1 block -17.6, ALR inh 86.0* and rCAG binder 23.5.
`CC(=O)Nc1nc(=S)n(-c2ccccc2)[nH]1` gave aDG glyco act 0.1, APOBEC3G inh 31.7, APOBEC3A inh -3.7, PHOSPHO1 block 96.1*, ALR inh inconclusive and rCAG binder -2.7.
`c1coc(CSSCc2ccco2)c1` gave aDG glyco act 0.3, APOBEC3G inh -6.6, APOBEC3A inh 3.1, ALR inh 98.3* and rCAG binder 21.7.
`CCCCS(=O)(=O)N1CCCc2nc(-c3ccc(Br)cc3)ccc21` gave rCAG binder 3.7.
Screening C#CCNC[C@@H]1CSCCS(=O)(=O)N1 returned rCAG binder 0.6.
For O=C1C=C(Nc2ccccc2)c2ccccc2C1=O the results were aDG glyco act 11.2*, APOBEC3G inh -4.9, APOBEC3A inh -0.6, PHOSPHO1 block 19.9 and rCAG binder 4.3.
Screening CNCc1ccccc1Sc1cc(O)ccc1O returned aDG glyco act -0.1, APOBEC3G inh 6.9, APOBEC3A inh 0.4, PHOSPHO1 block 5.7, ALR inh 81.8* and rCAG binder 18.9.
For CC(=O)NC(c1cccc(F)c1)c1nc(-c2cccc(C(F)(F)F)c2)cs1 (configuration not stated) the results were aDG glyco act 0.0 and rCAG binder -0.6.
`COc1ccccc1/C=C/CN1CCC(n2nccc2NC(=O)C2CC2)CC1` gave aDG glyco act 0.2, APOBEC3G inh -2.9, APOBEC3A inh -0.3, PHOSPHO1 block 62.8*, ALR inh -0.6 and rCAG binder -6.5.
For Cc1ccc(OCc2nnc(SCC(=O)c3ccccc3)n2Cc2ccco2)cc1 the results were aDG glyco act -0.1, APOBEC3G inh -4.5, APOBEC3A inh -1.9, PHOSPHO1 block 92.1*, ALR inh 25.9 and rCAG binder -0.2.
c1ccc(-c2nnc3n2N=C(c2ccc4ccccc4c2)CS3)nc1 was read as rCAG binder 1.8.
For COC(=O)C1=C(C)N(Cc2ccccc2C(F)(F)F)C(=NCC2CC2)NC1c1ccc(F)cc1 (configuration not stated) the results were rCAG binder 4.4.
For O=C(Cc1sc(-c2ccccc2)nc1-c1ccccc1)Nc1ccccc1 the results were aDG glyco act 0.0, APOBEC3G inh -4.8, APOBEC3A inh -10.9, PHOSPHO1 block 3.2, ALR inh 0.2 and rCAG binder 5.1.
`Cc1c(O[C@@H]2O[C@H](CO)[C@@H](O)[C@H](O)[C@H]2O)ccc2c1oc(=O)c1ccccc12` gave aDG glyco act 0.1, APOBEC3G inh -4.9, APOBEC3A inh -1.5, PHOSPHO1 block 19.7, ALR inh -3.5 and rCAG binder 2.1.
`CN(Cc1ccc(Cl)cc1Cl)C(=O)C1CSC2(C)CCC(=O)N12` (configuration not stated) gave aDG glyco act 0.0 and rCAG binder 0.3.
